# From PubChem BioAssay (Tox21)
# Active and inactive are the calls of the source. Entries that show only a call come without a potency. Calls come from the whole dose curve; as a rule, active = well fitted curve in the direction sought with a large enough effect in the repeat runs; inconclusive = weak or mixed curves; inactive = flat fitted curve, though single readings scatter.
# Assay: qHTS assay to test for compound auto fluorescence at 590 nm (red) in HEK293 cell free culture (AID 720683)
# Settings: cell-free medium autofluorescence, Ex540/Em590 red; series mostly up to 46 µM
# From the text: U.S. Tox21 Program National Center for Advancing Translational Sciences [NCATS] NIH Chemical Genomics Center [NCGC] U.S. Environmental Protection Agency [EPA] National Institutes of Environmental Health Sciences [NIEHS] National Toxicology Program [NTP] U.S. Food and Drug Administration [FDA] Tox21 Assay Overview: Compound auto fluorescence often interferes with screening of the compound library against various biological targets and signaling pathways. Some of these compounds may have fluorophoric properties. Such properties may interfere with the assay outputs resulting in false positives and/or negatives. To decrease such complications and ensure the compound activities are relevant in terms of biological response, the Tox21 10K compound library was screened for auto fluorescence. From the fluorophores used as reporter signals in our screening assays, the auto fluorescence equivalencies of compounds against three fluorophores have been evaluated: Triamterene, Fluorescein and Rose Bengal sodium for blue, green and red fluorescence, respectively. The fluorescence intensities were measured using Excitation/Emission wavelengths at 405/460nm, 485/535nm and 540/590nm for blue, green and red labels, respectively. This assay includes the red fluorescence data.
# Tox21 Assay Protocol Summary: 5 uL of culture medium (DMEM containing 10% FBS) per well was dispensed into black wall/clear bottom 1536-well plates using a Multidrop Combi Dispenser (ThermoFisher Scientific, Waltham, MA). After 23 nL compound or DMSO vehicle was transferred into assay plate by a pintool work station (Kalypsys, San Diego, CA), fluorescence intensities in the assay plates were measured by an Envision (PerkinElmer, Shelton, CT) plate reader using three labels for measuring blue, green and red fluorescence at […] 460, 535 and 590nm respectively.
row,Compound,Potency
1,O=C(NNCS(=O)(=O)O)c1ccncc1,inactive
2,O=C(O)CO.[NH2-].[NH2-].[Pt+2],inactive
3,CCN(CC)CCOC(=O)c1cccnc1,inactive
4,COC(=O)[C@H]1[C@H]2C[C@@H]3c4[nH]c5cc(OC)ccc5c4CCN3C[C@H]2C[C@@H](OC(=O)/C=C/c2cc(OC)c(OC)c(OC)c2)[C@@H]1OC,inactive
5,CC1(C)S[C@@H]2[C@H](NC(=O)[C@H](NC(=O)N3CCN(S(C)(=O)=O)C3=O)c3ccccc3)C(=O)N2[C@H]1C(=O)O,inactive
6,CC1(C)S[C@@H]2[C@H](NC(=O)[C@H](N)c3ccccc3)C(=O)N2[C@H]1C(=O)OCOC(=O)[C@@H]1N2C(=O)C[C@H]2S(=O)(=O)C1(C)C,inactive
7,CC(Oc1ccccc1)C(=O)N[C@@H]1C(=O)N2[C@@H]1SC(C)(C)[C@@H]2C(=O)O (stereo not given in full),inactive
8,N#Cc1ccc2c(c1)N(CCCN1CCC(O)CC1)c1ccccc1S2,inactive
9,CO[C@H]1[C@@H](O)[C@H](N)[C@@H](O[C@H]2O[C@H]([C@H](C)N)CC[C@H]2N)[C@H](O)[C@@H]1N(C)C(=O)CN,inactive
10,Clc1ccc(COC(Cn2ccnc2)c2ccc(Cl)cc2Cl)c(Cl)c1 (stereo not given),inactive
11,COc1cc(/C=C/C(=O)N2CCN(CC(=O)N3CCCC3)CC2)cc(OC)c1OC,inactive
12,CCN(CC)CCC(=O)N1c2ccccc2Sc2ccc(Cl)cc21,inactive
13,COc1cc(C)c(/C=C/C(C)=C/C=C/C(C)=C/C(=O)O)c(C)c1C,inactive
14,CC[C@H]1OC(=O)[C@H](C)[C@@H](O[C@H]2C[C@@](C)(OC)[C@@H](O)[C@H](C)O2)[C@H](C)[C@@H](O[C@@H]2O[C@H](C)C[C@H](N(C)C)[C@H]2O)[C@](C)(O)C[C@@H](C)[C@@H]2N[C@@H](COCCOC)O[C@@H]([C@H]2C)[C@]1(C)O,inactive
15,CC1=C(/C=C/C(C)=C/C=C/C(C)=C/C=C/C=C(C)/C=C/C=C(C)/C=C/C2=C(C)C[C@@H](O)CC2(C)C)C(C)(C)C[C@H](O)C1,inactive
16,C/C1=C2N=C(/C=C3N=C(/C(C)=C4\[N-]C(C(CC(N)=O)C4(C)CCC(=O)NCC(C)OP(=O)([O-])OC4C(CO)OC(n5cnc6cc(C)c(C)cc65)C4O)C4(C)N=C1C(CCC(N)=O)C4(C)CC(N)=O)C(CCC(N)=O)C\3(C)C)C(CCC(N)=O)C/2(C)CC(N)=O.[CH3-].[Co+3] (stereo not given),inactive
17,CO/N=C(\C(=O)N[C@@H]1C(=O)N2C(C(=O)O)=C(CSc3nnnn3C)CS[C@H]12)c1csc(N)n1,inactive
18,CN[C@@H]1CCc2[nH]c3ccc(C(N)=O)cc3c2C1,inactive
19,CC(=O)[C@@]1(O)CC[C@H]2[C@@H]3C=C(Cl)C4=CC(=O)[C@@H]5C[C@@H]5[C@]4(C)[C@H]3CC[C@@]21C,inactive
20,CCCCCCCCCCCCCCCC(=O)OC[C@@H](NC(=O)C(Cl)Cl)[C@H](O)c1ccc([N+](=O)[O-])cc1,inactive

row,Compound,Potency
1,O=C(O)c1ccc(NC(=O)[C@H](Cc2ccc(O)cc2)NC(=O)c2ccccc2)cc1,inactive
2,CCCC(=O)Nc1c(I)cc(I)c(CC(CC)C(=O)O)c1I (stereo not given),inactive
3,C[C@]12CCC(=O)C=C1CC[C@@H]1[C@@H]2[C@@H](O)C[C@@]2(C)[C@H]1CC[C@]2(O)C(=O)COP(=O)(O)O,inactive
4,CO[C@H]1C[C@H](O[C@H]2[C@H](C)[C@@H](O[C@@H]3O[C@H](C)C[C@H](N(C)C)[C@H]3OC(C)=O)[C@@H](C)C[C@]3(CO3)C(=O)[C@H](C)[C@@H](OC(C)=O)[C@@H](C)[C@@H](C)OC(=O)[C@@H]2C)O[C@@H](C)[C@@H]1OC(C)=O,inactive
5,CCOC(=O)Oc1c(OC)cc(C(=O)O[C@@H]2C[C@@H]3CN4CCc5c([nH]c6cc(OC)ccc56)[C@H]4C[C@@H]3[C@H](C(=O)OC)[C@H]2OC)cc1OC,inactive
6,CCC[C@@]1(CCc2ccccc2)CC(O)=C([C@H](CC)c2cccc(NS(=O)(=O)c3ccc(C(F)(F)F)cn3)c2)C(=O)O1,inactive
7,O=C1CSC2(CCN(CCCN3c4ccccc4Sc4ccc(Cl)cc43)CC2)N1,inactive
8,O=C(O)COc1ccc(CCNS(=O)(=O)c2ccccc2)s1,inactive
9,OC(CN1CCCCC1)c1cc(-c2ccccc2)on1 (stereo not given),inactive
10,CC1(C)C2CC[C@]3(C)[C@H](C(=O)C=C4[C@@H]5C[C@@](C)(C(=O)O)CC[C@]5(C)CC[C@]43C)[C@@]2(C)CC[C@@H]1O[C@H]1O[C@H](C(=O)O)[C@@H](O)[C@H](O)[C@H]1O[C@@H]1O[C@H](C(=O)O)[C@@H](O)[C@H](O)[C@H]1O (stereo not given in full),inactive
11,CC(=C\c1ccccc1)/C=C1/SC(=S)N(CC(=O)O)C1=O,inactive
12,CCOc1cc(-c2nccc3cc(OC)c(OC)cc23)cc(OCC)c1OCC,inactive
13,C[C@H](O)[C@H](O)[C@H]1CNc2nc(N)[nH]c(=O)c2N1,inactive
14,CCCCC[C@H](O)/C=C/[C@@H]1[C@H]2C/C(=C/CCCC(=O)O)O[C@H]2C[C@H]1O,inactive
15,O=C[C@H](O)[C@@H](O)[C@H](O[C@H]1O[C@H](CO)[C@@H](O[C@H]2O[C@H](CO)[C@@H](O)[C@H](O)[C@H]2O)[C@H](O)[C@H]1O)[C@H](O)CO,inactive
16,CC(C)[C@@H]1CC[C@@H](C)C[C@H]1OC(=O)c1ccccc1O,inactive
17,Cn1c(O)c(N=NC(N)=S)c2ccccc21,inactive
18,COCC(=O)Nc1cc(Sc2ccccc2)ccc1N=C(NC(=O)OC)NC(=O)OC,inactive
19,Cc1cc(C)c(NC(=O)C[C@H](CC(=O)O)c2cccc3ccccc23)c(C(=O)N2CCC3(CCCC3)CC2)c1,inactive
20,O=C1O[C@H]2[C@H](O)[C@@H]1OC(O)[C@H]2O (stereo not given in full),inactive
